Experimental findings from the supplement of paper PMC10981050 are described below.

Structures can show the parent of a compound that is named as a salt.

This experiment concerns K562. Put plainly: cell viability relative to vehicle control; higher = less cytotoxic. The note with it: 10 µM; SRSF2 genotype: SRSF2 wt/wt. An outline of the steps: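 Mutant clones made by CRISPR editing and their isogenic wild-type counterparts, from four leukaemia lines, were exposed to a single 10 µM dose of each library compound for 48 h. The supernatant was then removed and CellTiter-Glo luminescence was read. Viability was reported as percent of the on-plate vehicle control.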
What is called cell viability is a read-out of living cells in per cent, often relative to untreated cells. Regarding `OCC1OC(OC2OC(CO)C(O)C(O)C2O)C(O)C(O)C1O` [D-(+)-Trehalose Anhydrous], the cell viability amounted to 114%.

With `CCCCCCCCCCCCCCCCCC[N+](C)(C)C` [Trimethyloctadecylammonium bromide], the cell viability was found to be 48.1%.

As for `CC(C)c1cc(-c2ccc(F)c3ccccc23)nc(N)n1`, the cell viability worked out at 94.9%.

For `Cc1nc2n(c(=O)c1CCN1CCC(c3noc4cc(F)ccc34)CC1)CCCC2` [Risperidone (Risperdal)], the cell viability was 93.5%.

With `Cc1[nH]c2ccccc2c1C1=C(NCCc2ccc(F)cc2)C(=O)N(C)C1=O`, the cell viability worked out at 102%.

Turning to `Cc1nc(N)sc1-c1ccnc(Nc2ccc(N3CCOCC3)cc2)n1`, the cell viability is 64.5%.

For the molecule `CN(C)CCC(c1ccc(Br)cc1)c1ccccn1` (configuration not stated) [Brompheniramine hydrogen maleate], the cell viability was determined as 91.3%.

On to `C[S+](CC[C@H](N)C(=O)[O-])C[C@H]1O[C@@H](n2cnc3c(N)ncnc32)[C@H](O)[C@@H]1O` (some centres not stated) [Ademetionine disulfate tosylate], for which the cell viability amounted to 103%.

For `CNCc1cc(-c2ccccc2F)n(S(=O)(=O)c2cccnc2)c1` [Vonoprazan Fumarate (TAK-438)], the cell viability was 94.2%.

For `C=CC(=O)N1CC[C@@H](Oc2nc(Nc3ccc(N4CCC(N5CCN(C)CC5)CC4)cc3)c(C(N)=O)nc2CC)C1` [ASP8273 (Naquotinib)], the cell viability amounted to 47.1%.

Turning to `CC(=O)NC[C@H]1CN(c2ccc(N3CCOCC3)c(F)c2)C(=O)O1` [Linezolid (Zyvox)], the cell viability was found to be 84.3%.

As for `CC(C)=CCC[C@](C)(O[C@@H]1O[C@H](CO)[C@@H](O)[C@H](O)[C@H]1O)[C@H]1CC[C@]2(C)[C@@H]1[C@H](O)C[C@@H]1[C@@]3(C)CC[C@H](O)C(C)(C)[C@@H]3[C@@H](O[C@@H]3O[C@H](CO)[C@@H](O)[C@H](O)[C@H]3O[C@@H]3OC[C@@H](O)[C@H](O)[C@H]3O)C[C@]12C` [Notoginsenoside R1], the cell viability came to 94.8%.
